Laboratory results from publication PMC4336329 (PLoS ONE, 2015).
Hit rate of the full screen: of about 310,000 compounds, about 2,200 (0.71%) showed an effect of 50% or more. Effects have a minus sign here. The list comes from a sample in which strong results are over-represented; it also holds similar structures and randomly drawn compounds.

target: human ether-à-go-go-related gene (hERG) potassium channel (human, UniProt Q12809); assay: primary screen, population patch clamp on CHO cells stably expressing hERG; higher = less effect of the substance
Sequence (Q12809 whole entry, looked up): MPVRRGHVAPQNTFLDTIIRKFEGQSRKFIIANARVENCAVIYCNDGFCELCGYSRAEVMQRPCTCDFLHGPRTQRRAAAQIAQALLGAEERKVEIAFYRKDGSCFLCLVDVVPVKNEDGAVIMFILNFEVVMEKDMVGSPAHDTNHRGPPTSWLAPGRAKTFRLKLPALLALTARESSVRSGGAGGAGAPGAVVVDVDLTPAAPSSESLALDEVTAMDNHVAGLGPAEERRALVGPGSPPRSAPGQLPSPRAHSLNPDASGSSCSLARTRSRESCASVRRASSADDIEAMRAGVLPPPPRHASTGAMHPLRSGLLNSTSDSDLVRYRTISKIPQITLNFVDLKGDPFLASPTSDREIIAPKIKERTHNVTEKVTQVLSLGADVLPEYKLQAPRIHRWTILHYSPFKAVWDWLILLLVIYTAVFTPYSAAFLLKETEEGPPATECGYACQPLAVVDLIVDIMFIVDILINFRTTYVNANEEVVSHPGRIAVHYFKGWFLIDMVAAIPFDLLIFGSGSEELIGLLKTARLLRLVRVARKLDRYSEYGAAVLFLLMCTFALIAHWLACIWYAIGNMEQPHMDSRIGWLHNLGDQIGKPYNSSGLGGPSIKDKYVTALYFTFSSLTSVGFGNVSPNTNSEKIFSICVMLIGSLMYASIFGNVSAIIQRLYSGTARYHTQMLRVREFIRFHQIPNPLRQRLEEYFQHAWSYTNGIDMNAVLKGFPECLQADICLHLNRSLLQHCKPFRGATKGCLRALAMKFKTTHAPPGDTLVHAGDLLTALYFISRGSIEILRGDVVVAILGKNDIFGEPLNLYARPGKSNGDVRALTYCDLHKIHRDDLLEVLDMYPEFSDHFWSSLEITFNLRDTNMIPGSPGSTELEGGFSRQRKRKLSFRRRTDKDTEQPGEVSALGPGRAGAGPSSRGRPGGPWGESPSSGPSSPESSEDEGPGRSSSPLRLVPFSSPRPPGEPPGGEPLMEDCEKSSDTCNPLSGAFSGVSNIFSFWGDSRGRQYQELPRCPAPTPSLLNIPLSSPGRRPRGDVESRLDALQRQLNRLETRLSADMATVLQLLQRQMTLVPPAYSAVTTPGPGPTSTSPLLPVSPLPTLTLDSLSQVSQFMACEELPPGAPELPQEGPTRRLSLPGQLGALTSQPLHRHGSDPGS

Structure (SMILES) | hERG current change (%, negative = inhibition) at 1uM [%]
CCC(C)(C)n1nnnc1CN1CCC(c2nc3ccc(C)cc3[nH]2)CC1 | -25.7
N#Cc1ccccc1OCC(=O)OCC(=O)c1c[nH]c2ccccc12 | 7.92
Cc1cc(C(=O)N(C)CC2CCCN(CCc3ccc(F)cc3)C2)c(C)o1 (stereo not shown) | -71.6
CC(=O)Nc1ccc(CN2CCC(CO)(CCOc3ccccc3)CC2)cc1 | -43.8
Cc1c(C(=O)N(CCc2ccccc2)Cc2ccccc2)cccc1[N+](=O)[O-] | 12.7
CCOC(=O)Cc1csc(NC(=O)CSc2nnnn2-c2ccc(C)c(C)c2)n1 | 10
O=C(CCN1CCN(Cc2ccccc2)CC1)Nc1cccc(Cl)c1 | -45
O=C(Cc1coc2cc3c(cc12)CCC3)NCC1(N2CCCCC2)CCCCC1 | -59.2
O=C(c1cc(F)ccc1F)C1CCCN(Cc2cccc(Cl)c2)C1 (stereo not shown) | 8.46
CCOC(=O)COc1c(-c2ccc(OC)cc2)oc2ccccc2c1=O | 9.81
COc1ccc(C)cc1Nc1nc(-c2c(C)[nH]c3ccccc23)cs1 | 4.55
COc1ccc(Oc2nc(SC)nc3ccccc23)cc1 | 2.03
CC[n+]1c(/C=C/c2ccc(N(C)C)cc2)ccc2ccccc21.[I-] | -27
COc1ccc2c(c1OC)C(=O)OC2C1c2c(cc3c(c2OC)OCO3)CCN1C.Cl (stereo not shown) | 9.06
COc1cc2c(c(OC)c1OC)-c1c(cc(OC)c(OC)c1OC)C[C@](C)(O)[C@@H](C)C2 | -58.4
Cc1ccc(-c2csc(NC(=O)c3ccc(F)cc3)c2C(=O)O)cc1 | 16
C/C=C(\C)C(=O)NCCN1C2=NC[C@H](C(C)C)N2C[C@@H]1Cc1ccc(OC)cc1 | -46.6
CC(C)c1ccc(C(N)=S)cc1 | 7.86
CSc1ccccc1-n1nnnc1SCC(=O)Nc1ccccc1C | -9.11
CSc1ccc(S(=O)(=O)N2CCC(C(=O)Nc3ccccc3C(F)(F)F)CC2)cc1 | 11.7
C=CCOn1c(C)c(C(C)=O)c2c3nonc3ccc21 | 13.1
CC(C)(C)N(CC#CCC(O)(c1ccccc1)C1CCCC1)CCO (stereo not shown) | 15.6

Structure (SMILES) | hERG current change (%, negative = inhibition) at 1uM [%]
CN1CCC(=NNC(=O)CN(c2cccc(Br)c2)S(C)(=O)=O)CC1 | 1.22
CC(C)CNS(=O)(=O)c1ccc(OCC(=O)Nc2ccc3c(c2)OCCO3)cc1 | 14.4
O=C(c1cc(-c2ccccc2)nc2ccccc12)N1CCN(c2ccccn2)CC1 | 1.88
COc1ccc(CCNC(=O)Cn2c(=O)n(CC3CCCO3)c(=O)c3ccccc32)cc1OC (stereo not shown) | 3.58
COCCn1c(SCC(=O)N2CCCCC2)nc2ccccc2c1=O | -30.8
Cc1ccc(C(=O)N/C(=C\c2ccccc2)C(=O)NCc2cccnc2)cc1 | -41.8
CCCCCCC(=O)Nc1ccc(Cl)cn1 | 12.1
CN1CCN(C(=O)c2cc3ccccc3oc2=O)CC1 | 8.34
CCCn1cc(CN2CCCC(C(=O)c3cccc(OC)c3)C2)c(C)n1 (stereo not shown) | -14.5
COc1ccc(CC(=O)Nc2ccc(OC(C)=O)cc2C(=O)O)cc1 | -3.47
O=C(NCCCN1CCOCC1)C1(c2ccccc2)CCOCC1 | 19.2
O=c1cc(-c2ccccc2[N+](=O)[O-])oc2ccccc12 | 7.73
COCCNC(=O)c1cccc(OC2CCN(Cc3ccc(C(=O)OC)cc3)CC2)c1 | 6.44
COc1cc(NC(=S)NCc2cccnc2)cc(OC)c1 | 15.1
CCn1cc(C(=O)NCCCN(CC(C)C)CC(C)C)c(=O)c2cc(S(=O)(=O)N(C)C3CCCCC3)ccc21 | -6.68
COc1ccc(/C=N/NC(=O)c2ccc(C)cc2)cc1CN1CCN(c2ccc(F)cc2)CC1 | -27
CCOCCCN(C)C1CCN(C(=O)c2oc3ccccc3c2NC(=O)COc2cccc(C)c2)CC1 | -62.4
CC(Sc1nc2ccccc2n1C)C(=O)Nc1ccc(N2CCOCC2)cc1 (stereo not shown) | 6.2
OCC1(Cc2ccccc2)CCN(Cc2ccc(C(F)(F)F)cc2)CC1 | -6.85
COc1ccc(NC(=O)CCn2ccnc2)c(OC)c1 | 9.53
Cc1nc(NCCC(C)C)c2nnn(Cc3ccccc3)c2n1 | 11.3
CCOC(=O)Cc1[nH]nc2c1C(c1cc(OC)ccc1OC)C(C#N)=C(N)O2 (stereo not shown) | 14.9

Structure (SMILES) | hERG current change (%, negative = inhibition) at 1uM [%]
Cc1cc(OCCN2CC(C)OC(C)C2)ccc1[N+](=O)[O-].O=C(O)C(=O)O (stereo not shown) | -5.36
COc1cc(C(CCN2CCCC2)c2c(OC)cc(OC)c3c(C)cc(=O)oc23)cc(OC)c1OC (stereo not shown) | -69
COc1ccc(/C=N\NC(=O)c2cc(O)c(O)c(O)c2)cc1CN1CCN(c2ccc(F)cc2)CC1 | 10.4
CCOC(=O)N1CCC(N2CCN(c3cc(C)ccc3C)CC2)CC1 | -32.2
Cc1cc(C)c2cc(C(=O)N3CCC(N4CCCCC4)CC3)[nH]c2c1 | -58.8
OCCC1CN(Cc2ccc(-n3cccn3)cc2)CCN1Cc1ccccc1 (stereo not shown) | -28.5
O=C(NC(Cc1c[nH]c2ccccc12)C(=O)N1CCOCC1)c1cccs1 (stereo not shown) | 11.2
Brc1ccc2c(c1)OCCOCCOCCOCCOCCOCCO2 | -60
CCCCn1c(=NC(=O)c2ccco2)c(C(=O)OCC)cc2c(=O)n3ccccc3nc21 | -44.1
CCn1nc(C)cc1C(=O)Sc1cccc(Cl)c1 | 10.9
CC1=C(C(=O)Nc2ccccc2F)C(c2ccsc2)C2=C(CC(C)(C)CC2=O)N1 (stereo not shown) | 1.33
COc1ccccc1CC(=O)NCCCc1ccccc1 | 11.2
Cc1cc(NC(=O)c2ccc(Cl)cc2)n(-c2ccccc2)n1 | 13.6
Cc1cc(OCCCN2CCN(Cc3ccccc3)CC2)ccc1[N+](=O)[O-].O=C(O)C(=O)O | -52.5
CC(=O)Nc1ccc(S(=O)(=O)Nc2ccc(S(=O)(=O)N3CCCC3)cc2)cc1 | 4.58
C[C@]12CCC[C@H](O1)[C@H]([C@@H](O)c1ccccc1)O2 | 16.5
CCC1CCCN1Cn1cnc2c([nH]c3ccc(Cl)cc32)c1=O (stereo not shown) | -70.9
CC(=O)c1ccc(OCC(O)CN2CCN(c3ccc(F)cc3)CC2)cc1.Cl (stereo not shown) | -64.9
COc1ccc(CNC(=O)CCC(=O)N2CC(C)Oc3ccccc32)cc1 (stereo not shown) | -0.874
COc1ccc(C[C@H]2CN3C(=NC[C@@H]3C)N2CCNC(=O)CCC2CCCCC2)cc1 | -63.7
CCn1ccnc1CN1CCCC(CO)(Cc2cccc(OC)c2)C1 (stereo not shown) | -1.48
N=c1c(C(=O)NC2CCCCC2)cc2c(=O)n3ccccc3nc2n1Cc1ccccc1 | -10.1

Structure (SMILES) | hERG current change (%, negative = inhibition) at 1uM [%]
Cc1ccsc1C(=O)C1CCCN(Cc2cc(F)ccc2-n2cccn2)C1 (stereo not shown) | -45.5
O=S(=O)(NCC(c1cccnc1)N1CCN(Cc2ccccc2)CC1)c1ccc(F)cc1 (stereo not shown) | -42.6
COc1ccc(C(=O)C2CCCN(Cc3ccc(F)cc3F)C2)cc1F (stereo not shown) | 3.8
OCC[N+]12CCC(CC1)C(C(O)(c1ccccc1)c1ccccc1)C2 (stereo not shown) | 15.2
O=C(Nc1ccnn1C1CCN(C/C=C/c2ccccc2)CC1)C1CCCC1 | -78.4
CCn1c2ccccc2c2cc(NC(=O)COC(=O)c3ccccc3O)ccc21 | 15
Cc1cc(O)c(C(C)C)cc1NS(=O)(=O)c1ccccc1 | 10.4
Cc1ccc(N(C(=O)c2ccccn2)C2(C(=O)NC3CCCC3)CCCCC2)cc1 | 16.9
CCN1CCN(c2ccc(S(=O)(=O)N3CCOCC3)cc2NC(=O)/C=C/c2ccc([N+](=O)[O-])cc2)CC1 | -50.5
CCN(CC1CCCN(CCc2cccc(OC)c2)C1)C(=O)c1ccoc1 (stereo not shown) | -14.5
COc1ccc(CCn2c(=N)c(C(=O)NC3CCCC3)cc3c(=O)n4ccccc4nc32)cc1 | -89.2
N#Cc1ccc(OCC(=O)N2CCN(S(=O)(=O)c3cccs3)CC2)cc1 | -54.7
CN(C)C=NC(=O)/C(C#N)=C1\CCc2ccccc2N1 | 0.195
CCN(CC)CCCN1C(=O)CSC1c1ccc([N+](=O)[O-])cc1.Cl (stereo not shown) | -74.4
CCN(CC)CCn1nc2c3c(cccc3c1=O)-c1ccccc1-2 | -50
COC(=O)C1=C(C)Nc2nc3ccccc3n2C1c1ccccc1F (stereo not shown) | 8.31
CN(Cc1ccccc1)S(=O)(=O)c1cc2c3c(c1)CCN3C(=O)CC2 | 6.98
CCc1ccccc1NC(=O)CN1CCN(C(=O)C2CCN(C(=O)/C=C/c3ccccc3)CC2)CC1 | -74.5
Cc1ccc(SCC(=O)Nc2ccc(C(=O)Nc3ccc(O)cc3)cc2)cc1 | 12.6
COc1ccc(NC(=O)CN2CCN(Cc3ccc4c(c3)OCO4)CC2)cc1OC.O=C(O)C(=O)O | 4.15
COc1cccc(C2=NOC(C(=O)Nc3cccnc3Cl)C2)c1OC (stereo not shown) | 14.2
Cc1ccc(NC(=O)CCN2CCN(C)CC2)cc1.Cl | 14.9
